PubChem BioAssay AID1159580 (chemical genetic matrix, 2015)
Several values for one entry are separate records, joined by “and”; a condition that tells them apart may be missing. Equal entries are not always repeated. About 2,000 (36%) of roughly 5,500 compounds were called active. Another 18% or so got no clear call; they are omitted. No stated cut-off is given here; in the data, active means normalized growth mostly below about 0.91 (no sharp cut-off); inconclusive means no clear call, values can overlap the other calls; inactive means mostly above about 0.92. The list shows a part of the results.

Assay: chemical genetic growth profiling, strain panel (AID 1159580);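 further: tested at 20 µM; growth read once vehicle control cultures reached saturation at 30 °C; 1 = growth at the plate median or of vehicle wells; lower values mean less growth of the strain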
Conditions: S. cerevisiae deletion strains, growth OD

Measured: normalized growth

NC(=O)NO
inactive: locus YAL021C, strain ccr4, hits give low values 1.02 | locus YAL026C, strain drs2, hits give low values 1.03 | locus YAL030W, strain snc1, hits give low values 1 | locus YAL040C, strain CLN3, hits give low values 1.09 | locus YBL061C, strain skt5, hits give low values 1.04 | locus YBR009C, strain hhf1, hits give low values 1.01 | locus YBR021W, strain FUR4, hits give low values 1 | locus YBR023C, strain chs3, hits give low values 1.02 | locus YBR171W, strain sec66, hits give low values 1.02 | locus YBR229C, strain ROT2, hits give low values 0.999 | locus YBR231C, strain swc5, hits give low values 1.01 | locus YBR279W, strain paf1, hits give low values 1.03 | locus YCL011C, strain gbp2, hits give low values 1.02 | locus YCL016C, strain dcc1, hits give low values 1.02 | locus YCL029C, strain bik1, hits give low values 1 | locus YCL061C, strain MRC1, hits give low values 1.01 | locus YCL069W, strain vba3, hits give low values 1.02 | locus YCR088W, strain abp1, hits give low values 1.02 | locus YDL005C, strain med2, hits give low values 1.02 | locus YDL035C, strain GPR1, hits give low values 1.01 | locus YDL040C, strain nat1, hits give low values 1.04 | locus YDL074C, strain BRE1, hits give low values 1.01 | locus YDL101C, strain DUN1, hits give low values 1 | locus YDL134C, strain PPH21, hits give low values 1 | locus YDL185W, strain tfp1, hits give low values 0.994 | locus YDL192W, strain arf1, hits give low values 1.01 | locus YDR001C, strain nth1, hits give low values 1.01 | locus YDR069C, strain doa4, hits give low values 1.02 | locus YDR101C, strain arx1, hits give low values 0.996 | locus YDR137W, strain rgp1, hits give low values 1.04 | locus YDR159W, strain sac3, hits give low values 1.01 | locus YDR162C, strain NBP2, hits give low values 1.01 | locus YDR195W, strain ref2 0.962 | locus YDR297W, strain sur2, hits give low values 1.02 | locus YDR318W, strain mcm21, hits give low values 1 | locus YDR334W, strain swr1, hits give low values 1.01 | locus YDR335W, strain msn5, hits give low values 1.02 | locus YDR363W, strain ESC2, hits give low values 1.01 | locus YDR388W, hits give low values 0.998 | locus YDR392W, strain spt3, hits give low values 1.04 | locus YDR502C, strain sam2, hits give low values 0.989 | locus YEL003W, strain gim4, hits give low values 1.02 | locus YEL037C, strain rad23, hits give low values 1.01 | locus YEL061C, strain CIN8 (second series), hits give low values 1.02 | locus YEL061C, strain CIN8, hits give low values 1 | locus YER002W, strain NOP16, hits give low values 0.998 | locus YER015W, strain faa2, hits give low values 1.01 | locus YER016W, strain bim1, hits give low values 1.01 | locus YER110C, hits give low values 0.997 | locus YER111C, strain swi4, hits give low values 1.03 | locus YER155C, strain BEM2 (second series), hits give low values 1.01 | locus YER155C, strain BEM2, hits give low values 0.998 | locus YER167W, strain BCK2, hits give low values 1 | locus YFR010W, strain ubp6, hits give low values 1.01 | locus YGL078C, strain dbp3, hits give low values 0.999 | locus YGL086W, strain mad1, hits give low values 0.985 | locus YGL167C, strain pmr1, hits give low values 1.02 | locus YGL173C, strain kem1, hits give low values 1.02 | locus YGL227W, strain vid30, hits give low values 1.01 | locus YGL240W, strain doc1, hits give low values 0.983 | locus YGL248W, strain PDE1, hits give low values 1 | locus YGL253W, strain hxk2, hits give low values 1.03 | locus YGR078C, strain PAC10, hits give low values 1 | locus YGR135W, strain pre9, hits give low values 0.997 | locus YGR229C, strain SMI1, hits give low values 0.997 | locus YGR252W, strain gcn5, hits give low values 0.943 | locus YHR013C, strain ard1, hits give low values 1.02 | locus YHR027C, strain rpn1, hits give low values 1.02 | locus YHR030C, strain SLT2, hits give low values 0.989 and 0.962 | locus YHR079C, strain IRE1 (second series), hits give low values 1 | locus YHR079C, strain IRE1, hits give low values 0.981 | locus YHR094C, strain hxt1, hits give low values 0.997 | locus YHR129C, strain ARP1, hits give low values 1 | locus YHR142W, strain chs7, hits give low values 1.04 | locus YHR200W, strain rpn10, hits give low values 0.992 | locus YIL066C, strain RNR3, hits give low values 1.01 | locus YIL073C, strain SPO22, hits give low values 1.03 | locus YIL125W, strain kgd1, hits give low values 0.989 | locus YIR030C, strain dcg1, hits give low values 1.01 | locus YJL092W, strain hpr5, hits give low values 1.02 | locus YJL095W, strain BCK1 (second series), hits give low values 1 | locus YJL095W, strain BCK1, hits give low values 1.01 and 0.965 | locus YJL115W, strain asf1, hits give low values 1.01 | locus YJL129C, strain trk1, hits give low values 1.03 | locus YJL134W, strain LCB3, hits give low values 1 | locus YJL154C, strain vps35, hits give low values 1.03 | locus YJL164C, strain tpk1, hits give low values 1.01 | locus YJL166W, strain qcr8, hits give low values 1.03 | locus YJL168C, strain set2, hits give low values 1 | locus YJL187C, strain SWE1 (second series), hits give low values 1 | locus YJL187C, strain SWE1, hits give low values 1.03 | locus YJR043C, strain POL32, hits give low values 1
